Test results reported in PubChem BioAssay (Tox21).
Inconclusive results are not listed. Calls of active or inactive are those of the source. Unless noted, the call rests on the fitted dose curve; in most records, active means well fitted curve in the direction sought with a large enough effect in the repeat runs; inconclusive means weak or mixed curves; inactive means no such curve, though single readings can be large; an effect the other way counts as inactive or inconclusive.

Columns and labels:
[1] = A CellTox Green Cytotoxicity Assay to monitor cytotoxicity in HepG2 cells - 8 hour (AID 1224890); further: nearly all actives have a fitted effect of over 45% in size; further: potency means the concentration at half of the fitted maximal effect
Outline: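 Real-time, homogeneous cytotoxicity readout: dead-cell DNA staining by CellTox Green in HepG2 monolayers, fluorescence measured at timed intervals up to 40 h of continuous compound exposure.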

[2] = qHTS assay to identify small molecule antagonists of the estrogen receptor alpha (ER-alpha) signaling pathway using the BG1 cell line in the presence of 0.1 nM 17-beta-estradiol - cell viability counter screen (AID 1259241); further: nearly all actives have a fitted effect of over 40% in size
Outline: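 Live-cell protease activity (CellTiter-Fluor fluorescence, 30 min) was read in the same wells after VM7Luc4E2 cells had been exposed to compounds with 0.1 nM 17beta-estradiol for 22 hr at 37C.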

[3] = biological target: Estrogen receptor (Homo sapiens) (UniProt P03372); assay: qHTS assay to identify small molecule antagonists of the estrogen receptor alpha (ER-alpha) signaling pathway using the BG1 cell line in the presence of 0.1 nM 17-beta-estradiol (AID 1259244); further: nearly all actives have a fitted effect of over 50% in size
Chain of Estrogen receptor (Homo sapiens) (P03372 whole entry, looked up): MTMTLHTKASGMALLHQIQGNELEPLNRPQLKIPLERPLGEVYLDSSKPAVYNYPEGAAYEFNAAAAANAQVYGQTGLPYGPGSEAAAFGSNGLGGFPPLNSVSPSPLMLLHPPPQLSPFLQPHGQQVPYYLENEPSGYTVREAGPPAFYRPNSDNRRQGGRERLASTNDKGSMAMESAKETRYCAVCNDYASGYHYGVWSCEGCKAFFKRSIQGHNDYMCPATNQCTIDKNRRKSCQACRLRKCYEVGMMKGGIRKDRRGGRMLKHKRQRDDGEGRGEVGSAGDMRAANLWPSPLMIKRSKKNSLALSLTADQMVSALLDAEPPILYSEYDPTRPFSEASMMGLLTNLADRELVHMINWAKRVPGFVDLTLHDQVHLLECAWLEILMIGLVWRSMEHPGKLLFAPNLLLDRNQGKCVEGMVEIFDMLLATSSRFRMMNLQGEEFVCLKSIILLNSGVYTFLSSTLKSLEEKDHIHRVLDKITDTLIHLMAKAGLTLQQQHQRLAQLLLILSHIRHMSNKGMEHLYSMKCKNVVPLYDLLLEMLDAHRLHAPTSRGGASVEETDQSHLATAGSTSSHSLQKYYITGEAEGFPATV
Outline: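 After 5 days in hormone-depleted medium (charcoal-stripped serum, no phenol red), VM7Luc4E2 cells were seeded, incubated 24 h, then co-treated with compound and 0.1 nM (final) estradiol for 22 h before luminescence detection.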

[4] = qHTS assay to identify small molecule HDAC inhibitors - cell viability counter screen (AID 1259365); further: series mostly up to about 92 µM; nearly all actives have a fitted effect of over 50% in size
Outline: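 HCT-116 (wild type), 1,500 cells/well, overnight 37C/5% CO2; compound in DMSO 2hr; CellTiter-Glo 30min RT; luminescence read.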

[5] = qHTS assay to identify small molecule agonists of the sonic hedgehog signaling (Shh) pathway - cell viability counter screen (AID 1259366); further: nearly all actives have a fitted effect of over 50% in size; further: potency means the concentration at half of the fitted maximal effect
Outline: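 CellTiter-Fluor fluorescence read-out, 1 hr at 37C, added after 23hr compound exposure. Cells: 3T3 Gli1-Luc, an NIH/3T3 clone with stably integrated Gli1-Luc reporter, plated 4hr before compound.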

[6] = qHTS assay to identify small molecule antagonists of the sonic hedgehog signaling (Shh) pathway - cell viability counter screen (AID 1259367); further: nearly all actives have a fitted effect of over 55% in size; further: potency means the concentration at half of the fitted maximal effect
Outline: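 Seed 3T3 Gli1-Luc cells at 2,000 per well; incubate 4 hr; add compound in DMSO, then conditioned medium; incubate at 37C with 5% CO2; add CellTiter-Fluor after 23 hr; read fluorescence 1 hr later.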

[7] = qHTS assay to identify small molecule agonists of the sonic hedgehog signaling (Shh) pathway (AID 1259368; calls by dose curve;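 further: NIH/3T3-derived 3T3Gli1-Luc cells carrying a stable Gli1-driven firefly luciferase reporter; series mostly up to about 92 µM; nearly all actives have a fitted effect of over 15% in size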)
Outline: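 Steps: seed 3T3 Gli1-Luc cells, incubate 4 hr at 37 C, pin-transfer compounds in DMSO alongside a positive control, incubate 24 hr, add luciferase detection reagent, wait 30 min at room temperature, read luminescence.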

[8] = qHTS assay to identify small molecule antagonists of the sonic hedgehog signaling (Shh) pathway (AID 1259369; calls by dose curve; further: nearly all actives have a fitted effect of over 45% in size; further: potency means the concentration at half of the fitted maximal effect)
Outline: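 Inhibition of Shh signalling is measured as reduced Gli1-response-element firefly luciferase output in an NIH/3T3-derived stable reporter clone stimulated with conditioned medium for 24hr.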

[9] = qHTS assay to identify small molecule agonists of the androgen receptor (AR) signaling pathway in the presence of an antagonist - cell viability counter screen (AID 1259379); further: nearly all actives have a fitted effect of over 25% in size; further: potency means the concentration at half of the fitted maximal effect
Outline: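 Fluorescence from CellTiter-Fluor, added after 15 hr and read 1 hr later, gave cell viability. Cells were MDA-kb2 exposed to compounds (15 concentrations) in the presence of 3.0uM nilutamide at 37C, 0% CO2.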

[10] = qHTS assay to identify small molecule agonists of the estrogen receptor beta (ER-beta) signaling pathway - cell viability counter screen (AID 1259380); further: nearly all actives have a fitted effect of over 30% in size; further: potency means the concentration at half of the fitted maximal effect
Outline: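 Same-well viability counter screen. Cells: ER-beta-UAS-bla HEK293T, plated 6 hr before compound, in 2% charcoal-stripped FBS. Compound exposure 16 hr, 37C; viability by CellTiter-Glo luminescence after 30 min at room temperature.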

[11] = qHTS assay to identify small molecule antagonists of the estrogen receptor beta (ER-beta) signaling pathway - cell viability counter screen (AID 1259382); further: nearly all actives have a fitted effect of over 55% in size; further: potency means the concentration at half of the fitted maximal effect
Outline: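 Following a 6 hr plating period, HEK293T cells carrying a UAS-driven beta-lactamase reporter under ER-beta control received compounds and 1nM E2 (final). After 16 hr at 37C and 2 hr substrate loading, CellTiter-Glo luminescence indicated viability.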

[12] = biological target: Estrogen receptor (Homo sapiens) (UniProt P03372); assay: qHTS assay to identify small molecule agonists of the estrogen receptor alpha (ER-alpha) signaling pathway in the presence of an antagonist (AID 1259383; calls by dose curve; further: top concentration of the series differs between compounds; nearly all actives have a fitted effect of over 15% in size)
Outline: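 Cells are hormone-deprived for 5 days (charcoal-stripped FBS, no phenol red), plated for 24hr, spiked with 10.0nM ICI-182,780, then dosed at 15 concentrations. After 22hr at 37C, ONE-Glo luminescence reports ERE-luciferase activity.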

[13] = qHTS assay to identify small molecule agonists or antagonists of the thyroid stimulating hormone receptor (TSHR) signaling pathway - wild type cell line counter screen (AID 1259384; calls by dose curve)
Outline: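 Wild-type Hek293 cells, 800/well, 18 h at 37C, then compound with Ro20-1724 for 30 min RT. cAMP by HTRF (cAMP-d2/anti-cAMP cryptate), 1 h RT, fluorescence read. 15 concentrations, triplicates.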

[14] = qHTS assay to identify small molecule HDAC inhibitors (AID 1259364); further: nearly all actives have a fitted effect of over 45% in size; further: potency means the concentration at half of the fitted maximal effect
Outline: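 Homogeneous cell-based luminescent assay of endogenous class I/II HDAC activity; HCT-116 cells, 2 h compound exposure, 30 min HDAC-Glo development at RT.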

[15] = biological target: Estrogen receptor beta (Homo sapiens) (UniProt Q92731); assay: qHTS assay to identify small molecule agonists of the estrogen receptor beta (ER-beta) signaling pathway (AID 1259377; active means well fitted activation curve with a large enough effect in the signal ratio in the repeat runs, not every such curve was filed as active; the % refers to the signal ratio)
Chain of Estrogen receptor beta (Homo sapiens) (Q92731 whole entry, looked up): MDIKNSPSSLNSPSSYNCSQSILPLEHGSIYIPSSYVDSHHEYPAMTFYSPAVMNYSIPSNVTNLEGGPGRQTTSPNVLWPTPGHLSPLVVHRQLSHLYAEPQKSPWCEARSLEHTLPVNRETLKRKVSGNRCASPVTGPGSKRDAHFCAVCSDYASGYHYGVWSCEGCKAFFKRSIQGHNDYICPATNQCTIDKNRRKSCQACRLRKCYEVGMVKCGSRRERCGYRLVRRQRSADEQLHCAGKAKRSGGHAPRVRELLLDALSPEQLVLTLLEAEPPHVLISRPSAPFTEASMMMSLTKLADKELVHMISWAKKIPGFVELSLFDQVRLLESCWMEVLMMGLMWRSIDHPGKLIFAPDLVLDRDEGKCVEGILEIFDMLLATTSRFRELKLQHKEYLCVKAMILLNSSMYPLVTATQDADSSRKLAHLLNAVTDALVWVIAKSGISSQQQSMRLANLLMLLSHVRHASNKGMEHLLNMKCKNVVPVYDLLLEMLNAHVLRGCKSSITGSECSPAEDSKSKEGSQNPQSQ
Outline: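 Beta-lactamase reporter readout: fluorescence of LiveBLAzer B/G FRET substrate after 2 h at room temperature, following 16 h compound treatment of ER-beta-UAS-bla HEK293T cells at 37C in 2% charcoal-stripped FBS medium.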

[16] = qHTS assay to identify small molecule antagonists of the androgen receptor (AR) signaling pathway using the MDA cell line in the presence of 0.5 nM R1881 - cell viability counter screen (AID 1259242); further: nearly all actives have a fitted effect of over 45% in size
Outline: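 Cytotoxicity toward MDA-kb2 cells is measured by CellTiter-Fluor live-cell protease fluorescence after 16 hr compound exposure at 37C in the presence of 0.5 nM R1881 stimulator.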

[17] = biological target: Androgen receptor (Homo sapiens) (UniProt P10275); assay: qHTS assay to identify small molecule antagonists of the androgen receptor (AR) signaling pathway using the MDA cell line in the presence of 0.5 nM R1881 (AID 1259243); further: nearly all actives have a fitted effect of over 50% in size; further: potency means the concentration at half of the fitted maximal effect
Chain of Androgen receptor (Homo sapiens) (P10275 whole entry, looked up): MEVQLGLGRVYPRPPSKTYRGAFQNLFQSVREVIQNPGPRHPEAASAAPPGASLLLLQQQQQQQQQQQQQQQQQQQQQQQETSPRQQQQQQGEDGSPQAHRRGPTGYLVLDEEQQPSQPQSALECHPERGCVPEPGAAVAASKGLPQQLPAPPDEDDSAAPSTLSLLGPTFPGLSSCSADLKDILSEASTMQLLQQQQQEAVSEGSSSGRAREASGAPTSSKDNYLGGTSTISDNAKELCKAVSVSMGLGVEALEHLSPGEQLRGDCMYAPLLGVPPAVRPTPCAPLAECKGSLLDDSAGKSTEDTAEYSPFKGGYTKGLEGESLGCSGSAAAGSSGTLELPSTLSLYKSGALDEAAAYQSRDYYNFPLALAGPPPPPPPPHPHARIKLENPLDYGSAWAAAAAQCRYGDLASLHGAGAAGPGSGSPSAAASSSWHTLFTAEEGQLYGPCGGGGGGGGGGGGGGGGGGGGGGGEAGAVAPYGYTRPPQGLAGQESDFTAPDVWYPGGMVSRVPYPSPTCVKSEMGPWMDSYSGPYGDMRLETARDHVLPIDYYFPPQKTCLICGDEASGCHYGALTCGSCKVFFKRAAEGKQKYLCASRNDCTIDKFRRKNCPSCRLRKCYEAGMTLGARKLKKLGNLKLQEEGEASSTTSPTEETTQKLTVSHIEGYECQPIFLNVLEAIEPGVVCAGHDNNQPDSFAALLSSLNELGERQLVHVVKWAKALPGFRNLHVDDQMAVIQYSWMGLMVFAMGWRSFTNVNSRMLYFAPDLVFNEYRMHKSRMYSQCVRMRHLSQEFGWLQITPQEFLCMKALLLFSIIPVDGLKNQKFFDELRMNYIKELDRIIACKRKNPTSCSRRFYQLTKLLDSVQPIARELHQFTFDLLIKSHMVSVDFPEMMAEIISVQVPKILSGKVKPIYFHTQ
Outline: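 Steps: seed MDA-kb2 cells, incubate 5 hr at 37C; pin-transfer compounds in DMSO; add R1881 to 0.5 nM final; incubate 16 hr; add ONE-Glo, wait 30 min at room temperature; read luminescence.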

[18] = biological target: Androgen receptor (Homo sapiens) (UniProt P10275); assay: qHTS assay to identify small molecule agonists of the androgen receptor (AR) signaling pathway in the presence of an antagonist (AID 1259381; calls by dose curve; further: nearly all actives have a fitted effect of over 15% in size; further: potency means the concentration at half of the fitted maximal effect)
Outline: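 Cells are MDA-kb2 (human breast carcinoma, MMTV-luc, AR/GR responsive). Nilutamide is present at 3.0uM final throughout; compounds are added at 15 concentrations and incubated 16hr at 37C before ONE-Glo luminescence detection.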

[19] = biological target: Estrogen receptor beta (Homo sapiens) (UniProt Q92731); assay: qHTS assay to identify small molecule antagonists of the estrogen receptor beta (ER-beta) signaling pathway (AID 1259378; active means well fitted inhibition curve with a large enough effect in the signal ratio in the repeat runs, not every such curve was filed as active; the % refers to the signal ratio; further: potency means the concentration at half of the fitted maximal effect)
Outline: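 ER-beta-UAS-bla HEK293T cells in 2% charcoal-stripped FBS medium treated with compound plus 1nM final 17-beta-estradiol for 16 hr at 37C. Beta-lactamase reporter read by FRET substrate fluorescence after 2 hours at room temperature.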

Measured: Potency

CC(C)(C)C1(CCc2ccc(Cl)cc2)CO1 (stereo unspecified)
not listed: [14] | [15] | [16] | [17] | [18] | [19]
inactive: all other assays above

CCCCCCCC/C=C/C(=O)O
not listed: [3] | [10] | [11] | [12] | [16] | [17] | [18] | [19]
inactive: all other assays above

Nc1cccc2c(N)cccc12
inactive: [1] | [16] | [17] | [14] | [4] | [7] | [9] | [12]
active: [8] 5.45 µM | [10] 4.86 µM | [18] 54.5 µM

O=C(O)CCCc1c[nH]c2ccccc12
not listed: [3] | [12] | [16] | [17] | [18]
inactive: all other assays above

Cc1ccccc1S(N)(=O)=O
not listed: [3] | [12] | [15] | [16] | [17] | [18] | [19]
inactive: all other assays above

O=[N+]([O-])c1ccc2ncccc2c1
not listed: [2] | [17] | [18]
inactive: all other assays above

Oc1ccc2c(c1)Cc1ccccc1-2
inactive: [2] | [16] | [3] | [14] | [4] | [5] | [6] | [7] | [9] | [11]

O=[N+]([O-])C1(Br)COCOC1
inactive: [2] | [14] | [4] | [7] | [15] | [19] | [9] | [11] | [12]
active: [5] 43.3 µM | [8] 43.3 µM

CCN(CC)c1cccc(O)c1
not listed: [2] | [3] | [15] | [17]
inactive: all other assays above

CCC1CCC(CCC(=O)O)C1 (stereo unspecified)
inactive: [1] | [16] | [14] | [4] | [5] | [6] | [7] | [8] | [9] | [13]

O=C1[C@@H]2[C@H]3CC[C@H](C3)[C@@H]2C(=O)N1CCCCN1CCN(c2ncccn2)CC1
not listed: [1] | [3] | [14] | [15] | [17] | [18] | [19]
inactive: all other assays above

CN(C)CC/C=C1\c2ccccc2Sc2ccc(Cl)cc21
inactive: [14] | [4] | [7] | [18] | [12] | [13]
active: [17] 29.8 µM | [5] 26.6 µM | [9] 29.8 µM | [10] 23.7 µM | [11] 18.8 µM

Cc1ccc(N(CC2=NCCN2)c2cccc(O)c2)cc1
not listed: [2] | [5] | [6] | [8] | [14] | [17] | [18]
inactive: all other assays above

CCN(CC)C(=O)/C(C#N)=C/c1cc(O)c(O)c([N+](=O)[O-])c1
active: [17] 23.7 µM | [9] 23.7 µM
not listed: [2] | [6] | [14] | [16] | [19]
inactive: all other assays above

O[C@@H](CNC[C@H](O)[C@H]1CCc2cc(F)ccc2O1)[C@@H]1CCc2cc(F)ccc2O1
active: [1] 23.9 µM | [5] 29.8 µM | [6] 29.8 µM | [8] 13.3 µM | [19] 8.41 µM | [10] 11.9 µM | [11] 21.1 µM
inactive: [14] | [4] | [7] | [15] | [12] | [13]

CCC(=O)OCc1ccc(OC)cc1
not listed: [2] | [3] | [8] | [12] | [13] | [17] | [18]
inactive: all other assays above

c1ccc(CCCc2ccncc2)cc1
active: [14] 27.3 µM
not listed: [1] | [17] | [18] | [19]
inactive: all other assays above

CC[C@H]1OC(=O)[C@H](C)[C@@H](O[C@H]2C[C@@](C)(OC)[C@@H](O)[C@H](C)O2)[C@H](C)[C@@H](O[C@@H]2O[C@H](C)C[C@H](N(C)C)[C@H]2O)[C@](C)(O)C[C@@H](C)C(=O)[C@H](C)[C@@H](O)[C@]1(C)O
not listed: [2] | [3] | [5] | [12] | [17] | [18]
inactive: all other assays above

O=C1OC(=O)c2c(Br)c(Br)c(Br)c(Br)c21
not listed: [2] | [3] | [10] | [12] | [14] | [17] | [18]
inactive: all other assays above

CCC(CO)(CO)CO
not listed: [2] | [13] | [16]
inactive: all other assays above

Cc1cc([N+](=O)[O-])ccc1N
active: [9] 53.8 µM
not listed: [2] | [3] | [5] | [6] | [16] | [17] | [18]
inactive: all other assays above

O=C(NC(Cc1cc(=O)[nH]c2ccccc12)C(=O)O)c1ccc(Cl)cc1 (stereo unspecified)
not listed: [2] | [3] | [10] | [15] | [17] | [18] | [19]
inactive: all other assays above

COc1ccc(/C=C/C(=O)c2ccc(OC)cc2OC)cc1
inactive: [1] | [16] | [4] | [5] | [6] | [7] | [9] | [11] | [13]
